The values below come from ChEMBL document CHEMBL3988442, “University of Dundee, Small-Polar-MMV Screening Library” (2021).

About 950 (1.4%) of roughly 69,000 compounds showed an effect of 50% or more. This excerpt belongs to a sample that is enriched for strong results.

The subject of this test is Mycobacterium tuberculosis. The test is described as follows: Cornell M. t heat shock assay. Note: in the data most compounds retested in dose-response had high values. Further details: dose or concentration left out as unconfirmed. In kind it is functional, organism-based.
Take `CC(Cn1cccn1)NCc1csc(-c2ccc(F)cc2)n1` (stereo not given): the “Percent Effect” value is 41.6%.

As for `Cc1ccc(N2CCC3(CCN(C(=O)c4ccoc4)CC3)CC2)nn1.O=C(O)C(F)(F)F`, the “Percent Effect” value turned out to be -13.67%.

Turning to `Cc1nc(-c2ccnc(N3CCNCC3)n2)no1.Cl.Cl`, the “Percent Effect” value amounted to 10.1%.

`CCCc1cc(=O)[nH]c(-n2nc(-c3cccs3)cc2N)n1`: the “Percent Effect” value came out at 106.1%.

`Cc1ccc(CN2CC[C@H]3OCC[C@@H](C(=O)NC4CC4)[C@@H]3C2)o1.O=C(O)C(F)(F)F`: the “Percent Effect” value was -2.405%.

On to `CS(=O)(=O)N1CCC(Nc2ccc(C#N)c(C(F)(F)F)c2)CC1`, for which the “Percent Effect” value is -3.037%.

Turning to `Cc1nn(C)cc1CN1CCCC1c1cccc(Nc2nccs2)n1` (stereo not given), the “Percent Effect” value is recorded as 99.7%.

Regarding `O=C(O)C(F)(F)F.O=C(c1cscn1)N1CC[C@]2(C[C@@H](OCCN3CCCC3)CO2)C1`, the “Percent Effect” value is reported as 0.0126%.

For the compound `Cn1ccnc1CN1CCC2(CC1)COCCN(S(C)(=O)=O)C2.O=C(O)C(F)(F)F`, the “Percent Effect” value is 17.11%.

In the case of `CC(C)c1nc(CNC2CCCN(c3cccnn3)C2)no1` (stereo not given), the “Percent Effect” value is listed as -11.29%.

As for `CN1CCCc2cc(-c3cncn3CCNC3CCS(=O)(=O)C3)ccc21.Cl` (stereo not given), the “Percent Effect” value is listed as -0.7285%.

As to `CN1CC(=O)N(c2cnn(C)c2)CC12CCN(CC1CC1)C2.O=C(O)C(F)(F)F.O=C(O)C(F)(F)F` (stereo not given), the “Percent Effect” value was -40.13%.

With `CC(C)C(=O)N1CC[C@H]2N(C)CC[C@@]2(C(=O)N2CCCC2)CC1.O=C(O)C(F)(F)F`, the “Percent Effect” value was 7.304%.

Consider `COc1ccnc(CN2CCCC(CCc3ccccc3)C2)c1OC` (stereo not given), for which the “Percent Effect” value is given as 22.56%.

Consider `C/N=C1/c2cc3cc(OC)ccc3n2CCN1Cc1ccccc1.Cl`, for which the “Percent Effect” value is recorded as -17.35%.

On to `CCC(=O)N1CCc2[nH]cnc2C12CCN(C(=O)c1snnc1C)CC2`, for which the “Percent Effect” value is -5.563%.

On to `COc1cc2cc(C)c(SCCN3CCCC3)nc2cc1OC.Cl`, for which the “Percent Effect” value turned out to be 5.186%.

As to `CCN1CCOCC12CCN(C(=O)C1CCCC1)CC2.O=C(O)C(F)(F)F`, the “Percent Effect” value is recorded as -1.07%.

Take `CN(Cc1cccc(F)c1)C(=O)CS(=O)(=O)Cc1ccc(Cl)c(Cl)c1`: the “Percent Effect” value is listed as 52.33%.

Regarding `Cc1nc(CN2CCC3(CCCN(Cc4ccoc4)C3)C2=O)cs1.O=C(O)C(F)(F)F.O=C(O)C(F)(F)F` (stereo not given), the “Percent Effect” value was -16.93%.

Consider `CN(C)CCN1C(=O)CCCC12CCCN(Cc1cccs1)C2.O=C(O)C(F)(F)F.O=C(O)C(F)(F)F` (stereo not given), for which the “Percent Effect” value was -7.663%.

For the compound `O=C(O)C(F)(F)F.O=C(c1cccc(O)c1)N1CCC2(CCN2c2ncccn2)C1` (stereo not given), the “Percent Effect” value amounted to 1.113%.

Regarding `Cc1oc(-c2nc(C#N)c(NC(C)(C)C)o2)cc1S(=O)(=O)N1CCCC1`, the “Percent Effect” value was found to be 1.248%.

In the case of `COc1cccc(CN2C[C@@H]3COC[C@]3(CNC(=O)C3CC3)C2)c1.O=C(O)C(F)(F)F`, the “Percent Effect” value is 18.07%.

Consider `O=C(O)C(F)(F)F.O=C(O)C(F)(F)F.c1ccc(CO[C@@H]2CC[C@H]3[C@H]2OCCN3Cc2ccsc2)nc1`, for which the “Percent Effect” value is -28.68%.

For the compound `CN(Cc1nc(N)nc(N(C)C)n1)Cc1cccc2ccccc12`, the “Percent Effect” value was -5.133%.

For the compound `Cc1cc(NCc2cc(C)oc2C(F)(F)F)n2nc(C)cc2n1`, the “Percent Effect” value is on record as 56.47%.

`O=S(=O)(NCCNc1cc(-n2cccc2)ncn1)c1cccs1`: the “Percent Effect” value is given as 9.38%.

Consider `OCC1CCN(c2ccc(NCc3ccsc3)nc2)CC1`, for which the “Percent Effect” value is given as 11.8%.

On to `Cc1cccc(CN2CCCC3(CCN(C4CCSCC4)C3)C2=O)c1` (stereo not given), for which the “Percent Effect” value was 68.24%.

On to `Cc1ccc(S(=O)(=O)c2ncccc2CN2CCOCC2)cc1`, for which the “Percent Effect” value came to -21.96%.

As for `CCn1c(Cn2cncn2)nnc1C1CCN(C[C@H]2[C@@H]3CNC[C@@H]32)CC1`, the “Percent Effect” value is -28.34%.

`COc1cccc(-c2cccc(-c3ccn(CC4COCCO4)n3)c2)n1` (stereo not given): the “Percent Effect” value is listed as -12.43%.

Take `CC(C)NC(=O)c1cc2c(s1)CCN2C(=O)CN(C)C`: the “Percent Effect” value is listed as -7.193%.

For `Cl.O=C(Cn1c(-c2ccco2)cc2cccnc21)N1CCCC1`, the “Percent Effect” value was 2.747%.

For the compound `CC(C)c1nn(C)cc1CNC1CCOc2ccccc21.Cl` (stereo not given), the “Percent Effect” value is -5.42%.

`Cc1ccnc(NC(=O)C2(n3cnnn3)CCCCC2)c1`: the “Percent Effect” value was -14.84%.

As to `Cc1cnn(C2CN(Cc3noc(-c4ccccc4)n3)C2)c1`, the “Percent Effect” value is 31.69%.

As to `CN1CC(=O)N(c2ccccc2)CC12CCN(C(=O)c1cccs1)C2.O=C(O)C(F)(F)F` (stereo not given), the “Percent Effect” value is recorded as -3.603%.

For the compound `COc1cc(Cl)cc(CN2CCCC(N3CCOCC3)C2)c1OC` (stereo not given), the “Percent Effect” value is 2.91%.

For the compound `O=C(O)C(F)(F)F.O=C(c1ccc[nH]1)N1CCCn2c(CNC3CCC3)nnc2C1`, the “Percent Effect” value amounted to 92.9%.

For `CC(C)Cc1cc(C(=O)NC(C)(C)c2nnc(N)s2)n(C)n1`, the “Percent Effect” value is given as 18.34%.

Regarding `CN1CCCCC1c1ncc2c(n1)CCN(Cc1ccc(Cl)c(F)c1)C2` (stereo not given), the “Percent Effect” value stood at 103.7%.

In the case of `NC(=O)N1CCC2(CC1)CN(Cc1cccnc1)C(=O)CO2.O=C(O)C(F)(F)F`, the “Percent Effect” value is -31.58%.

For `Cc1ccc(C(C)N(C)Cc2nc3c(cnn3C)c(=O)[nH]2)cc1` (stereo not given), the “Percent Effect” value was 36.86%.

Consider `COc1c(CNC2CCSc3ccc(F)cc32)c(C)nn1C.Cl` (stereo not given), for which the “Percent Effect” value was 15.14%.

For `COC[C@@]12CCC[C@@H]1CN(C(=O)Cc1ccccn1)C2.O=C(O)C(F)(F)F`, the “Percent Effect” value is reported as 12.87%.

With `Cn1ccnc1CN1CCCCC1c1nc(-c2ccccc2)no1` (stereo not given), the “Percent Effect” value is recorded as 51.73%.

For `CN(C)C(=O)N1CCC[C@]2(C(=O)N(C)C)CN(c3ccccn3)C[C@@H]2C1.O=C(O)C(F)(F)F`, the “Percent Effect” value is listed as -29.23%.

In the case of `CC[C@@H]1N(Cc2ccncc2)CCC[C@]12CCC(=O)N2CCOC.O=C(O)C(F)(F)F.O=C(O)C(F)(F)F`, the “Percent Effect” value is -19.31%.

As for `Cl.O=C(C1CC1)N1CCOC2(CCNCC2)C1`, the “Percent Effect” value is 27.3%.

Turning to `CCCC(O)CN1CCC(=O)N(CCOC)Cc2cc3c(cc21)OCO3` (stereo not given), the “Percent Effect” value is 26.79%.

`O=C(c1ccoc1)N1CCc2ncnc(NCc3ccccn3)c2CC1`: the “Percent Effect” value was found to be 62.71%.

For `Cc1nnc(CN(C)C2CCCN(Cc3noc(C4CC4)n3)C2)o1` (stereo not given), the “Percent Effect” value is -4.888%.

As to `CC(C)C(=O)Nc1cc(C(=O)NC2CC(C)(C)NC(C)(C)C2)nn1C`, the “Percent Effect” value is recorded as -49.16%.

For `CCc1ccc(CN(C/C=C/c2ccccc2)CCOC)nc1`, the “Percent Effect” value came out at 98.48%.

With `CN(C)C(=O)N1CCC2(CCCN(CCOc3ccccc3)C2)C1.O=C(O)C(F)(F)F` (stereo not given), the “Percent Effect” value is on record as -6.162%.

For `O=C(NCc1ccco1)[C@H]1CC[C@@H]2[C@@H](CCN2C2CCC2)O1.O=C(O)C(F)(F)F`, the “Percent Effect” value came to -4.585%.

On to `CCOC1COC2(CCN(C(=O)c3cccc(C)n3)CC2)C1.O=C(O)C(F)(F)F` (stereo not given), for which the “Percent Effect” value worked out at 18.32%.

On to `CCc1cn[nH]c1C1CCN(c2cc(C)c3ccc(OC)cc3n2)CC1`, for which the “Percent Effect” value is given as -17.8%.

For the compound `CCCC(=O)N1CCC(c2cc3cccnc3c(O)n2)CC1`, the “Percent Effect” value was -11.07%.

As to `COCCNC(=O)c1cccnc1Oc1ccc(Cl)cc1`, the “Percent Effect” value was determined as 50.01%.

For `CC(=O)Nc1nc(C(=O)N2CCCC(c3cc(C)[nH]n3)C2)cs1` (stereo not given), the “Percent Effect” value is recorded as -17.82%.

Consider `O=C(O)C(F)(F)F.O=C1COC2(CCN(C(=O)C3CC=CC3)CC2)CN1Cc1cccnc1`, for which the “Percent Effect” value amounted to -29.72%.

On to `Cc1c(C2N3C[C@]4(C)CN2C[C@](C)(C3)C4=O)[nH]c(=O)[nH]c1=O` (stereo not given in full), for which the “Percent Effect” value is listed as 74.22%.

Take `Cc1ccc(CN2CCc3c(COCC4CC4)nn(C)c3C2)s1.O=C(O)C(F)(F)F`: the “Percent Effect” value is -29.84%.

`Cc1cnc(N2Cc3nccn3CC(Cn3ncccc3=O)C2)nc1.O=C(O)C(F)(F)F` (stereo not given): the “Percent Effect” value is given as -35.14%.

With `CCOc1ccc(Br)cc1-c1cc(N)[nH]n1.Cl`, the “Percent Effect” value is recorded as 3.82%.

As to `CCNC(=O)c1cn2cc(-c3ccccc3Cl)n(CC3CC3)c(=O)c2n1`, the “Percent Effect” value worked out at 99.63%.

Turning to `CCCc1nc(N2CCN(CC)CC2)c2c(n1)c(C)nn2CC`, the “Percent Effect” value is on record as -31.53%.

As for `Cc1nc(NC(C)C)nc2c1CN(Cc1cccs1)CC2`, the “Percent Effect” value stood at 99.87%.

Consider `CCc1ccc(CN2CCC3(CC2)CC(N2CCN(C)CC2)CO3)cc1.O=C(O)C(F)(F)F` (stereo not given), for which the “Percent Effect” value is given as 2.884%.

For `CCS(=O)(=O)Nc1ccc2c(c1)C1(CCOCC1)CN2C.O=C(O)C(F)(F)F`, the “Percent Effect” value is on record as 36%.

In the case of `COc1cccc(CNC2CCc3ccc(C)cc32)n1` (stereo not given), the “Percent Effect” value was 6.41%.

As to `CN1CCC(CNC(=O)c2cccc(NC(N)=O)c2)c2ccccc21` (stereo not given), the “Percent Effect” value was 13.83%.

With `CCOc1cccc2c1OCC(=O)N(c1ccc3c(c1)OCO3)C2`, the “Percent Effect” value is -8.154%.

For the compound `CN(C)C(=O)Cc1ccccc1NCc1cccc(F)c1F`, the “Percent Effect” value is reported as -10.01%.

As for `O=C1c2cnc(N3CCCC3)nc2CN1C1CCS(=O)(=O)C1` (stereo not given), the “Percent Effect” value is 9.039%.

Take `Cc1cc(C)n(CC2CCCN2CCCS(C)(=O)=O)n1` (stereo not given): the “Percent Effect” value turned out to be 7.273%.

On to `CCc1noc(CS(=O)(=O)Cc2ccccc2Cl)n1`, for which the “Percent Effect” value is recorded as 95.51%.

Turning to `Clc1ccccc1CCN1CCN(c2ccc3nncn3n2)CC1`, the “Percent Effect” value was 33.42%.

Consider `CCOc1ccc(CNCC(O)c2ccccc2)cc1Cl.Cl` (stereo not given), for which the “Percent Effect” value is 35.2%.

`FC(F)(F)c1ccc2nc([C@H]3CCN(C4CCC4)C3)[nH]c2c1`: the “Percent Effect” value turned out to be 17.31%.

For the compound `Cc1cc(C(=O)N2CCN(C)CC2)nn1CC(=O)NCc1ccccn1.Cl`, the “Percent Effect” value was -24.19%.

With `c1ccc2oc(CN3CCCC3c3noc(C4CC4)n3)nc2c1` (stereo not given), the “Percent Effect” value was 17.43%.

Consider `Cl.Cl.O=C(NCc1cncc2c1CCN(Cc1cccs1)C2)C1CC1`, for which the “Percent Effect” value came to 3.264%.

Take `O=C(O)C(F)(F)F.O=C(c1ccno1)N1CC[C@@H]2O[C@@H](COCCN3CCCC3)CC[C@@H]21`: the “Percent Effect” value is listed as -5.47%.

For the compound `O=C(O)C(F)(F)F.O=C(O)C(F)(F)F.O=C1Nc2ccccc2C12CCN(Cc1ccccn1)CC2`, the “Percent Effect” value stood at -17.02%.

Regarding `CCOCCCn1c(NC(=O)c2ccnc(C)n2)nc2ccccc21`, the “Percent Effect” value is 94.99%.

With `Cc1ccc(CN(C)C(=O)CN2CCCC2c2cnn(C)c2)o1` (stereo not given), the “Percent Effect” value came to 15.31%.
